From PubChem BioAssay
Rows were chosen to be rich in hits. Some 21% of all compounds tested hit in one or more screens of this group.
Pf growth 96h: P. falciparum growth inhibition at 96 hour, primary screen for plastid delayed-death inhibitors. P. falciparum luciferase reporter growth, 96 h. AID 504834. 320,000 compounds, 6.9% hits. Potency, µM (titrated, usually from 28.7 µM), for the others: at the top dose activity change, negative = inhibition, hits mostly inhibitors; also: potency is read from the fitted curve at half-maximal effect; % is scaled to controls: 0 for no effect and ±100 for the full control effect
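Parasite growth measured via integrated firefly luciferase reporter in P. falciparum. Infected erythrocytes at 2% hematocrit, 0.05% parasitemia final were treated 96 hours at 37 C under 5% CO2, and luminescence was read.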
Shiga inhibitor: Shiga toxin inhibition; Vero cells, Shiga toxin protein synthesis inhibition reporter; 290,000 compounds, 9.2% hits; inhibition, % at 38.7 µM; in the data active = inhibition mostly above about 28%, no sharp cut-off; inactive = mostly below about 43%; also: 0% is about no effect
FBPA Giardia inh: blocks Giardia fructose-bisphosphate aldolase activity. Potency, µM (top dose mostly 59.6 µM), for inactives: at the top dose activity, negative = inhibition, usual class: inhibitors. AID 2451. 290,000 compounds, 0.71% hits. purified Giardia FBPA; also: potency is read from the fitted curve at half-maximal effect; % is scaled to controls: 0 for no effect and ±100 for the full control effect; nearly all actives have a fitted effect of over 55% in size
Target sequence (A8B2U2 whole entry, looked up): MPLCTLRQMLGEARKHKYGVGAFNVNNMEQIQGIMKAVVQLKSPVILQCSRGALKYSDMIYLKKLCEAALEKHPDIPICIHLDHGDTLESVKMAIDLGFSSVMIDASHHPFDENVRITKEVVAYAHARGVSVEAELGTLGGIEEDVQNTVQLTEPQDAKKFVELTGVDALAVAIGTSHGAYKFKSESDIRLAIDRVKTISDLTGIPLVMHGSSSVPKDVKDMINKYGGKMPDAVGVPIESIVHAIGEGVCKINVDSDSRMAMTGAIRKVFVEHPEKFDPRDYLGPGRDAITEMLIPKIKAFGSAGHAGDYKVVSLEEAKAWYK
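Giardia FBPA (40 nM reagent) was preincubated 10 min at RT with compound (up to 57.5 uM final), then substrate plus GAPDH/TPI/NAD/arsenate coupling system with diaphorase/resazurin was added; resorufin fluorescence (525/598 nm) was read after 20 min.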
CHX counter: affects cycloheximide protein synthesis inhibition readout, counter-screen. cell reporter, cycloheximide protein synthesis inhibition counterscreen. AID 2314. max response, %. 300,000 compounds, 12% hits; in the data active = max response mostly above about 13%, no sharp cut-off; inactive = mostly below about 14%; also: read at 38.3 µM for the half of the compounds with a filed dose; 0% is about no effect
Pf growth 48h: inhibits P. falciparum growth in the first generation, 48 h; P. falciparum luciferase growth in erythrocytes, 48 h; Potency, µM (doses to about 28.7 µM), inactives show at the top dose activity change, negative = inhibition, actives largely listed as inhibitors; 310,000 compounds, 5.9% hits; AID 504832; also: potency is read from the fitted curve at half-maximal effect; % is scaled to controls: 0 for no effect and ±100 for the full control effect
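Luminescence readout; reporter = integrated firefly luciferase in P. falciparum. RBC culture at 2% hematocrit, 0.1% parasitemia final, 37 C/5% CO2; decreased signal taken as growth inhibition.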
NS1 inh: influenza NS1 inhibition; Potency, µM (doses to about 46.1 µM), without a hit: at the top dose activity, positive = more growth; 270,000 compounds, 0.4% hits; AID 2326; calls by dose curve; also: potency is read from the fitted curve at half-maximal effect; actives are rising curves; nearly all actives have a fitted effect of over 50% in size
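OD600 was taken as the measure of yeast growth restored by compound in an NS1-expressing S. cerevisiae strain. Cells had been washed out of glucose medium and diluted 1:100 into galactose -URA medium, pH 6.0.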
* hit, by the source's call; i = inactive; ? = inconclusive; nt = no result shown; + = active, no number; [ ] = dose if it differs, or a comment. Unless noted, calls follow the shape of the dose curve; as a rule, active = well fitted curve in the direction sought with a large enough effect; inconclusive = small, poorly fitted or top-dose-only effect, or another doubt; inactive = no such curve, though single readings can be large; an effect the other way counts as inactive or inconclusive.

SMILES	Pf growth 96h	Shiga inhibitor	FBPA Giardia inh	CHX counter	Pf growth 48h	NS1 inh
CCOC(=O)C(C)N1C(=O)S/C(=C/c2cc(C)n(-c3ccncc3)c2C)C1=O (stereo not drawn)	13µM*	21	-12%	18*	?	1%
CCCCC(O)(c1ccc(F)cc1)C(CN1CCOCC1)c1ccc(Cl)cc1 (stereo not drawn)	43%	-6	1%	1	1.9µM*	-12%
CN1/C(=C\C(=O)C[n+]2cccc(Br)c2)C(C)(C)c2ccccc21	15µM*	10	-10%	1	2.3µM*	0%
Cc1ccc(NC(=O)CCCCCCCCCCC2COCCO2)c(C)c1 (stereo not drawn)	-9%	-7	1%	-4	-19%	-5%
COC(=O)c1ccc(NC(=O)Nc2ccc(F)c(Cl)c2)cc1	-60%	49*	1%	28*	nt	-53%
C/C(=N/OCC(=O)Nc1ccccc1)c1cccs1	50%	60*	-2%	27*	87%	-51%
COc1ccc([C@H]2CC(=O)C=C(c3cccc(OC(F)(F)F)c3)C2)cc1	41%	nt	nt	nt	?	nt
COc1cc(NC(=O)Cn2c(-c3cncs3)nc3ccccc32)cc(OC)c1OC	18%	12	21%	11	2.3µM*	-142%
c1ccc(COCCCc2cnc[nH]2)cc1	nt	21	-10%	-1	nt	nt
COc1ccc(CCNCc2cccc(C(F)(F)F)c2)cc1OC	39%	-10	?	1	-16%	nt
O=C(O)Cc1c(Cl)ccc(Cl)c1Cl	nt	-14	11%	-2	nt	nt
O=C(Nc1ccccc1-c1ccccc1)NC1CC2CCCC(C1)N2CCc1ccccc1 (stereo not drawn)	?	-14	3%	0	5.2µM*	-9%
CCCCCC(=O)Nc1cccc(-c2nc3ncccc3o2)c1	nt	2	0%	18	?	-11%
Cc1nn(-c2ccccc2)nc1C(=O)Nc1ccc2c(c1)OCCO2	0%	6	nt	-2	36%	-33%
CC1=CC(C)(C)Nc2ccc(OC(=O)c3ccco3)cc21	9.3µM*	38	-25%	17*	12µM*	-57%
CCOc1[nH]n(-c2ccccc2)c(=O)c1C=NCC(=O)OC	-164%	-12	-1%	-1	?	nt
Cc1cc(NC(=O)c2cccs2)no1	126%	57*	3%	33*	88%	4%
O=C(O)c1ccc2c(c1)C(=O)N(c1ccccc1-c1ccccc1)C2=O	-12%	10	2%	-2	12%	1%
CC1=CC(=O)N(c2cccc(C(F)(F)F)c2)C1c1ccc(Cl)cc1 (stereo not drawn)	?	9	nt	-5	8.3µM*	-68%
COc1nc(N)nc2nc[nH]c12	18%	-4	-30%	-2	-6%	3%
CN(C)c1nc(SCc2ccccc2Cl)nc2c1CCCC2	?	1	6%	-1	?	-37%
Cc1ccc(S(=O)(=O)Oc2cccc(N3C(=O)C4CC=CCC4C3=O)c2)cc1 (stereo not drawn)	?	-34	-1%	1	?	4%
Clc1cccc(-c2sc(Nc3ccccc3)n[n+]2-c2ccccc2)c1Cl	?	-3	?	-1	-7%	12%
CCc1ccc(C(O)(CC(C)C)C(CN2CCOCC2)c2ccccc2)cc1 (stereo not drawn)	-2%	11	-25%	-3	?	2%
O=C(Nc1ccc(Cl)c(S(=O)(=O)N2CCOCC2)c1)c1ccc(Cl)nc1	7.4µM*	nt	nt	nt	?	nt
SMILES	Pf growth 96h	Shiga inhibitor	FBPA Giardia inh	CHX counter	Pf growth 48h	NS1 inh
CCOC(=O)C1CCN(Cc2nnc(-c3ccccc3C)o2)CC1	12%	-1	-14%	2	-5%	-4%
Cc1noc(C(=O)Nc2ccc(F)cc2F)c1Cl	57%	44	0%	31*	74%	-3%
O=C(Cn1cc2c(n1)CCCC2)N1CCCc2ccccc21	-18%	76*	-7%	18*	4%	-16%
COc1ncc2nc(-c3cccc(C#N)c3)c(=O)n(CCC#N)c2n1	nt	nt	0%	nt	nt	nt
COc1cc(OC)cc(-c2n[nH]c(=S)n2-c2ccc3c(c2)OCCO3)c1	22%	-6	-2%	1	-5%	2%
CCn1cc(/C=C(\NC(=O)c2ccc(OC)cc2)C(=O)N2CCN(C)CC2)c2ccccc21	13µM*	-2	-2%	0	?	-1%
C/C(Cn1nnc([N+](=O)[O-])n1)=N\NC(=O)c1ccncc1	?	13	20µM*	-1	-15%	nt
Cc1cccc(N2CCN(C(=O)CN3C(=O)NC(C)(C4CC4)C3=O)CC2)c1C (stereo not drawn)	30%	nt	nt	nt	?	nt
CCCCCC/C=C/c1ccc(C2C3C=CCC(C)C3C(=O)N2Cc2ccccc2)c(F)c1 (stereo not drawn)	nt	7	3%	-6	nt	nt
Cc1c(Br)c([N+](=O)[O-])nn1CC(=O)NC1CCCCCC1	1.5µM*	-4	1%	8	-12%	12%
NC(=O)c1cc(S(=O)(=O)NCc2cccs2)cs1	8.3µM*	11	-12%	-2	42%	-8%
COc1ccc2c(c1)C(=O)[C@H](O)[C@@H](c1ccc(OC)c(Br)c1)O2	2.1µM*	54	0%	19*	3.7µM*	-28%
COc1ccccc1CC(=O)N(CCC1=CCCCC1)c1c(N)n(Cc2ccccc2)c(=O)[nH]c1=O	?	nt	nt	nt	-9%	nt
CCOC(=O)c1c(NC(=O)c2c(C(=O)O)cccc2[N+](=O)[O-])sc2c1CCCC2	9%	-6	11%	0	19%	4%
COC(=O)CCC(=O)c1oc2ccc(Br)cc2c1N	4%	+	0%	41*	i	-12%
Cc1noc(C)c1C(=O)N1CCC[C@@]2(CCN(C(c3ccccc3)c3ccccc3)C2)C1	nt	nt	1%	nt	nt	nt
N#Cc1cccc(-c2nc3cnc(N4CCOCC4)nc3n(C[C@H]3CCCO3)c2=O)c1	nt	nt	2%	nt	nt	nt
CC(=O)Nc1c(I)c(C(=O)N[C@H]2[C@@H](O)[C@H](O)[C@H](CO)O[C@@H]2O)c(I)c(N(C)C(C)=O)c1I	-26%[12.8 µM]	nt	1%[21.7 µM]	nt	-9%[12.8 µM]	nt
O=C(NCc1ccccc1)c1cc(S(=O)(=O)N2CCCCC2)ccc1N1CCOCC1	-41%[5.75 µM]	-7	0%	-3	?	nt
COc1cccc(C(=O)Nc2cnn(C(C)C)c2)c1	-18%	94*	-14%	32*	291%	nt
O=C(c1ccc(-c2ccccc2)c(F)c1)C1CCCN(C(=O)c2cncs2)C1 (stereo not drawn)	13µM*	35	-3%	-2	?	-53%
CC(C)(C)NC(=O)C(c1ccc(O)cc1)N(C(=O)CCC(=O)Nc1ccccn1)c1ccc(F)cc1 (stereo not drawn)	?	-12	8%	-6	-4%	-9%
